Results reported in PubChem BioAssay (Tox21).
Records with an inconclusive call do not appear. Active and inactive are the calls of the source. Calls come from the whole dose curve; as a rule, active = well fitted curve in the direction sought with a large enough effect in the repeat runs; inconclusive = weak or mixed curves; inactive = no such curve, though single readings can be large; an effect the other way counts as inactive or inconclusive.

How the values were obtained:
[1] = qHTS RealTime-Glo MT Cell Viability Assay in HEK293 cells - 16 hour (AID 1224872); note: top concentration of the series differs between compounds; nearly all actives have a fitted effect of over 50% in size
Outline: (§1)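 Quantitative high-throughput screen of the Tox21 10K library in HEK293: cells and RealTime-Glo reagents plated together, compound added at 5 h, luminescence monitored through 40 h at 37 C.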

[2] = qHTS RealTime-Glo MT Cell Viability Assay in HepG2 cells - 8 hour (AID 1224873); note: nearly all actives have a fitted effect of over 55% in size
Outline: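 HepG2 cells (600/well) mixed with RealTime-Glo MT reagent, settled 5 h at 37 C/5% CO2 before compound addition. Nonlytic NanoLuc luminescence from viable-cell prosubstrate reduction read repeatedly during 40 h treatment at 37 C.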

[3] = qHTS RealTime-Glo MT Cell Viability Assay in HEK293 cells - 40 hour (AID 1224874); conditions: RealTime-Glo luminescence; max response: hits give low values; note: nearly all actives have a fitted effect of over 50% in size; note: potency is the fitted concentration of half-maximal effect
Outline: (§2)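 HEK293 cells mixed with RealTime-Glo reagents (NanoLuc plus cell-permeant prosubstrate) at 600 cells/well, preincubated 5 h at 37 C/5% CO2, then given 23 nL compound in DMSO. Nonlytic luminescence from viable cells was read at 0, 8, 16, 24, 32 and 40 h.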

[4] = A CellTox Green Cytotoxicity Assay to monitor cytotoxicity in HEK293 cells - 24 hour (AID 1224875); note: series mostly up to about 77 µM; nearly all actives have a fitted effect of over 45% in size
Outline: (§3)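 HEK293 cells premixed with CellTox Green dye were seeded at 600 cells/well and left 5 h at 37 C/5% CO2 before pin transfer of 23 nL compound in DMSO. Fluorescence from dye bound to dead-cell DNA was read during 40 h treatment.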

[5] = A CellTox Green Cytotoxicity Assay to monitor cytotoxicity in HepG2 cells - 16 hour (AID 1224876); note: nearly all actives have a fitted effect of over 45% in size
Outline: (§4)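 HepG2 cells were seeded together with the CellTox Green dye at 600 cells/well, left 5 h at 37 C/5% CO2, then given compounds in DMSO. Fluorescence from dye bound to dead-cell DNA was read repeatedly over 40 h of treatment at 37 C.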

[6] = qHTS RealTime-Glo MT Cell Viability Assay in HepG2 cells - 32 hour (AID 1224877); note: nearly all actives have a fitted effect of over 55% in size
Outline: (§5)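 Compound treatment began 5 h after plating HepG2 cells (600/well) with NanoLuc luciferase and prosubstrate. Plates stayed at 37 C for 40 h; luminescence was captured at six time points, 0 h through 40 h.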

[7] = A CellTox Green Cytotoxicity Assay to monitor cytotoxicity in HepG2 cells - 24 hour (AID 1224878); note: nearly all actives have a fitted effect of over 45% in size
Outline: as §4

[8] = A CellTox Green Cytotoxicity Assay to monitor cytotoxicity in HepG2 cells - 40 hour (AID 1224879); note: nearly all actives have a fitted effect of over 40% in size
Outline: as §4

[9] = qHTS RealTime-Glo MT Cell Viability Assay in HEK293 cells - 0 hour (AID 1224880); note: nearly all actives have a fitted effect of over 45% in size; note: potency is the fitted concentration of half-maximal effect
Outline: as §2

[10] = A CellTox Green Cytotoxicity Assay to monitor cytotoxicity in HEK293 cells - 32 hour (AID 1224881); note: nearly all actives have a fitted effect of over 40% in size
Outline: as §3

[11] = A CellTox Green Cytotoxicity Assay to monitor cytotoxicity in HepG2 cells - 0 hour (AID 1224882); note: nearly all actives have a fitted effect of over 35% in size
Outline: as §4

[12] = A CellTox Green Cytotoxicity Assay to monitor cytotoxicity in HepG2 cells - 32 hour (AID 1224883); note: nearly all actives have a fitted effect of over 50% in size
Outline: as §4

[13] = qHTS RealTime-Glo MT Cell Viability Assay in HepG2 cells - 16 hour (AID 1224885); note: nearly all actives have a fitted effect of over 50% in size
Outline: as §5

[14] = qHTS RealTime-Glo MT Cell Viability Assay in HEK293 cells - 24 hour (AID 1224886)
Outline: as §1

[15] = qHTS RealTime-Glo MT Cell Viability Assay in HEK293 cells - 8 hour (AID 1224887); note: nearly all actives have a fitted effect of over 50% in size; note: potency is the fitted concentration of half-maximal effect
Outline: as §2

[16] = A CellTox Green Cytotoxicity Assay to monitor cytotoxicity in HEK293 cells - 16 hour (AID 1224888); note: nearly all actives have a fitted effect of over 35% in size
Outline: as §3

[17] = qHTS RealTime-Glo MT Cell Viability Assay in HepG2 cells - 0 hour (AID 1224889); note: nearly all actives have a fitted effect of over 50% in size; note: potency is the fitted concentration of half-maximal effect
Outline: as §5

[18] = A CellTox Green Cytotoxicity Assay to monitor cytotoxicity in HepG2 cells - 8 hour (AID 1224890); note: nearly all actives have a fitted effect of over 45% in size
Outline: as §4

[19] = A CellTox Green Cytotoxicity Assay to monitor cytotoxicity in HEK293 cells - 40 hour (AID 1224871); note: nearly all actives have a fitted effect of over 45% in size; note: potency is the fitted concentration of half-maximal effect
Outline: as §3

[20] = A CellTox Green Cytotoxicity Assay to monitor cytotoxicity in HEK293 cells - 8 hour (AID 1224884); note: nearly all actives have a fitted effect of over 35% in size
Outline: as §3
% is set by controls: 0 for no effect and ±100 for the full control effect.

C=CCCCCCCCCC(=O)OCC
inactive: Potency [1] | outcome [2] | max response [3] 3.1% | outcome [4] | outcome [5] | Potency [6] | outcome [7] | Potency [8] | Potency [9] | outcome [10] | Potency [11] | Potency [12] | outcome [13] | Potency [14] | Potency [15] | outcome [16] | Potency [17] | outcome [18]

Cc1nc(C2CCCCC2)c(-c2ccc(S(N)(=O)=O)c(F)c2)o1
inactive: Potency [19] | outcome [4] | outcome [5] | Potency [6] | outcome [7] | Potency [8] | Potency [9] | outcome [10] | Potency [12] | outcome [20] | outcome [16] | Potency [17] | outcome [18]

CC1OC1C1CCC2(C)OC2C1 (stereo not drawn)
inactive: Potency [19] | Potency [1] | outcome [2] | max response [3] 1.23% | outcome [4] | Potency [6] | Potency [9] | outcome [10] | Potency [11] | outcome [20] | outcome [13] | Potency [14] | Potency [15] | outcome [16] | Potency [17]

COC(=O)Nc1ccc(Cl)c(Cl)c1
inactive: Potency [19] | outcome [2] | max response [3] -27.2% | outcome [4] | outcome [5] | Potency [6] | outcome [7] | Potency [8] | Potency [9] | outcome [10] | Potency [11] | outcome [20] | outcome [13] | outcome [16]

CC[N+](CC)(CC)CCOc1cccc(OCC[N+](CC)(CC)CC)c1OCC[N+](CC)(CC)CC
inactive: Potency [19] | Potency [1] | outcome [2] | max response [3] 2.7% | outcome [4] | outcome [5] | outcome [7] | Potency [8] | Potency [9] | outcome [10] | Potency [11] | outcome [20] | outcome [13] | Potency [14] | Potency [15] | outcome [16] | outcome [18]

O=S(=O)(O)c1cccc2c(S(=O)(=O)O)cccc12
inactive: Potency [19] | outcome [2] | outcome [5] | Potency [6] | outcome [7] | Potency [8] | Potency [9] | outcome [10] | Potency [11] | outcome [20] | outcome [13] | Potency [15] | Potency [17]

COc1ccnc(CS(=O)c2nc3cc(OC(F)F)ccc3[nH]2)c1OC (stereo not drawn)
inactive: Potency [19] | Potency [1] | outcome [2] | outcome [4] | outcome [5] | Potency [6] | outcome [7] | Potency [8] | Potency [9] | outcome [10] | Potency [11] | Potency [12] | outcome [20] | outcome [13] | Potency [14] | Potency [15] | outcome [16] | outcome [18]

O=C(c1ccccc1O)c1ccccc1O
inactive: outcome [2] | outcome [4] | outcome [5] | Potency [6] | outcome [7] | Potency [8] | Potency [9] | Potency [11] | outcome [20] | outcome [13] | Potency [15] | outcome [16] | outcome [18]
active: Potency [19] 48.5 µM

Cc1nc2ccc(CN(C)c3ccc(C(=O)N[C@@H](CCC(=O)O)C(=O)O)s3)cc2c(=O)[nH]1
inactive: Potency [19] | Potency [1] | outcome [2] | outcome [4] | outcome [5] | Potency [6] | outcome [7] | Potency [8] | Potency [9] | outcome [10] | Potency [11] | outcome [20] | outcome [13] | Potency [14] | Potency [15] | Potency [17] | outcome [18]

COC(=O)C1=C(C)NC(C)=C(C(=O)OC(C)C)C1c1cccc2nonc12 (stereo not drawn)
active: Potency [3] 16.9 µM | Potency [9] 1.69 µM | Potency [17] 1.07 µM
inactive: Potency [19] | outcome [4] | outcome [5] | outcome [7] | Potency [8] | outcome [10] | Potency [11] | Potency [12] | outcome [20] | outcome [16] | outcome [18]

C[N+](C)(CCOc1ccccc1)Cc1cccs1
inactive: Potency [19] | Potency [1] | outcome [2] | max response [3] 6.59% | outcome [4] | Potency [9] | outcome [10] | Potency [11] | outcome [20] | outcome [13] | Potency [14] | Potency [15] | outcome [16] | outcome [18]

O=C1c2ccccc2C(=O)c2cc(O)ccc21
inactive: Potency [19] | outcome [2] | outcome [4] | outcome [5] | Potency [6] | outcome [7] | Potency [8] | Potency [9] | outcome [10] | Potency [11] | Potency [12] | outcome [20] | outcome [13] | outcome [16] | Potency [17] | outcome [18]
active: Potency [15] 55 µM

C=C(C)C(=O)OCCOCCOCCOCCOC(=O)C(=C)C
inactive: Potency [19] | Potency [1] | outcome [2] | outcome [4] | outcome [5] | Potency [6] | outcome [7] | Potency [8] | Potency [9] | outcome [10] | Potency [11] | Potency [12] | outcome [20] | outcome [13] | Potency [14] | Potency [15] | outcome [16] | Potency [17] | outcome [18]

CC1=C(C/C=C(\C)CCC[C@H](C)CCC[C@H](C)CCCC(C)C)C(=O)c2ccccc2C1=O
inactive: Potency [19] | outcome [2] | outcome [4] | outcome [5] | Potency [6] | outcome [7] | Potency [8] | Potency [9] | outcome [10] | Potency [11] | Potency [12] | outcome [20] | outcome [13] | Potency [15] | outcome [16] | Potency [17] | outcome [18]

COc1cc2c(cc1OC)-c1cc3ccc(OC)c(OC)c3c[n+]1CC2
inactive: Potency [19] | outcome [2] | outcome [4] | outcome [5] | Potency [6] | outcome [7] | Potency [8] | Potency [9] | outcome [10] | Potency [11] | Potency [12] | outcome [20] | outcome [13] | Potency [15] | outcome [16] | Potency [17] | outcome [18]
active: Potency [3] 44.1 µM
